The source of these data is PubChem BioAssay (NCATS).

For experiment [1], the target named is Voltage-gated inwardly rectifying potassium channel KCNH2 (Homo sapiens) (UniProt Q12809). Nature of the experiment: qHTS Assay for Small Molecule Inhibitors of the Human hERG Channel Activity (AID 588834).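 Further: lower thallium flux fluorescence means stronger hERG block; nearly all actives have a fitted effect of over 50% in size.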 Further: potency means the concentration at half of the fitted maximal effect. The essentials: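 Step 1: BacMam hERG transduction of U2OS, 4 hrs RT. Step 2: overnight 37 °C, plate 2000 cells/well, 4 hr. Step 3: FluxOR load, compound 10 min, stimulate, read fluorescence.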
Background: In qHTS, concentration-response curves come from the screen itself.

In experiment [2] the target is Luciferin 4-monooxygenase (Photinus pyralis) (UniProt P08659). Description: Biochemical firefly luciferase enzyme assay for NPC (AID 624030).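 Further: purified P. pyralis luciferase at 10 nM with luciferin and ATP substrate; series mostly up to about 59 µM; nearly all actives have a fitted effect of over 70% in size.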 The essentials: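 Counter-screen for direct inhibition of the luciferase enzyme by approved-drug library compounds, run at 10 nM enzyme in 50 mM Tris acetate (final). Luminescence was read within 5 min of enzyme-buffer addition and normalized to PTC124 versus DMSO (0%).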

A short description of experiment [3]: S16 Schwann cell viability assay (CellTiter-Glo assay) (AID 624031).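 Further: native untransfected S16 rat Schwann cells; series mostly up to about 58 µM; nearly all actives have a fitted effect of over 70% in size.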 The essentials:
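Counter-screen for cytotoxicity: parental S16 rat Schwann cells lacking the PMP22 reporters, treated 24 h with compound, viability from cellular ATP by CellTiter-Glo luminescence, normalized to DMSO (0%) and no-cell wells.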

Where “and” joins values, the source holds several entries; their conditions need not be identical. Equal values may be shown once. Inconclusive results are not listed. Calls of active or inactive are those of the source. The call rests on the fitted dose curve; in most records, active means well fitted curve in the direction sought with a large enough effect; inconclusive means small, poorly fitted or top-dose-only effect, or another doubt; inactive means no such curve, though single readings can be large; an effect the other way counts as inactive or inconclusive.

Voltage-gated inwardly rectifying potassium channel KCNH2 (Homo sapiens), sequence (Q12809 whole entry, looked up): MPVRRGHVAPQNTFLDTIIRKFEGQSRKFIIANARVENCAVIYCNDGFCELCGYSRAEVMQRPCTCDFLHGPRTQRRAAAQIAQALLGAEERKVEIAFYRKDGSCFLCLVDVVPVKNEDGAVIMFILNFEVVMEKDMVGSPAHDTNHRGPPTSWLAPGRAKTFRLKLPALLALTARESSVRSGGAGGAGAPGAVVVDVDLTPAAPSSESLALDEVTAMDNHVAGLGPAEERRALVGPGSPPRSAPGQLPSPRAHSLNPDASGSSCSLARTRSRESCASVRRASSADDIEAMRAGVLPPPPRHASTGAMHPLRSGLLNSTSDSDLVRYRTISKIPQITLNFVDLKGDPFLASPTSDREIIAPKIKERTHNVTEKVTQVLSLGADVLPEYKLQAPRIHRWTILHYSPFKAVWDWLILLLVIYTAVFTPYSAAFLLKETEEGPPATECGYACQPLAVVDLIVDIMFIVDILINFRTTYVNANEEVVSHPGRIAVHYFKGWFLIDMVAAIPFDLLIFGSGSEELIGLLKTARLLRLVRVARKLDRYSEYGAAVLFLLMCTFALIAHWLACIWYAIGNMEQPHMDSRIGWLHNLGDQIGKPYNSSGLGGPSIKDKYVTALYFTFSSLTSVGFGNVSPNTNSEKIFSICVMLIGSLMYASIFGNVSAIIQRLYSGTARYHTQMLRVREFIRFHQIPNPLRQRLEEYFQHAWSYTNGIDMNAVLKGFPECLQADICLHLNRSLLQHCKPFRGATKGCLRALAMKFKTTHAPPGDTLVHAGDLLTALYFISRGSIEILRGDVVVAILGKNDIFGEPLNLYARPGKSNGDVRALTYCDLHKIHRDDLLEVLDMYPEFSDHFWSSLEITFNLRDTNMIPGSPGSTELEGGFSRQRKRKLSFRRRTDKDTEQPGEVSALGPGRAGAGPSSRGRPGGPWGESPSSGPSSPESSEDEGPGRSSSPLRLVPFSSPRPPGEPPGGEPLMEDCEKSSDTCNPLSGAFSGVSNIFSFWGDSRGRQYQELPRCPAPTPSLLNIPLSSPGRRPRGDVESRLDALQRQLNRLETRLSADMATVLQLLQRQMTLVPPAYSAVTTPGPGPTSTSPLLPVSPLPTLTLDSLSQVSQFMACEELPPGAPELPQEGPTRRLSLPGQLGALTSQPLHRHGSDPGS
Luciferin 4-monooxygenase (Photinus pyralis), sequence (P08659 whole entry, looked up): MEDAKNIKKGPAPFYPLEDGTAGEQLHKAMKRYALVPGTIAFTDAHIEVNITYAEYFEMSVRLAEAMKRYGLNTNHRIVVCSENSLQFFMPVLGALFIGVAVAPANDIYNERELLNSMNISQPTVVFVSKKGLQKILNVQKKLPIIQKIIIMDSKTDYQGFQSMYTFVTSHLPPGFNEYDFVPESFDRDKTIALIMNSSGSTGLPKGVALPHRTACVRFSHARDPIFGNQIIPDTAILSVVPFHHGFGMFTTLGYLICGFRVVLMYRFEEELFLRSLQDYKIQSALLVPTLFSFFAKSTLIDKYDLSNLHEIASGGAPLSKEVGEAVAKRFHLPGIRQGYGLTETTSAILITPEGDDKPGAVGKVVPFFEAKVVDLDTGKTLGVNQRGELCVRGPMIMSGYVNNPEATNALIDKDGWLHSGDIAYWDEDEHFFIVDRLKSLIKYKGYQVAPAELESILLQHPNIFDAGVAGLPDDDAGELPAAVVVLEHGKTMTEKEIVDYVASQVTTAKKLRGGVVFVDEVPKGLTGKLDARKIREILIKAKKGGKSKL

As for `CCCCCCCCCCCCCCCCCCOCC(O)CO` (stereo unspecified), the Potency entry in experiment [1], in experiment [2] and in experiment [3] was “inactive” in each case.

With `Cn1cc[nH]c1=S`, the Potency entry in experiment [1], in experiment [2] and in experiment [3] was “inactive” each time.

Take `CC1(C)CO[C@@H](CC(=O)O)CN1`: the Potency entry in experiment [1], in experiment [2] and in experiment [3] was “inactive” each time.

As to `C[C@](N)(Cc1ccc(O)cc1)C(=O)O`, the Potency result in experiment [1], in experiment [2] and in experiment [3] was “inactive” in each case.

As for `CCn1cc(C(=O)O)c(=O)c2cnc(N3CCNCC3)nc21`, the Potency result in experiment [1], in experiment [2] and in experiment [3] was “inactive” throughout.

Consider `Cc1cc(O)cc2c1O[C@](C)(CCC[C@H](C)CCC[C@H](C)CCCC(C)C)CC2`, for which the Potency entry in experiment [1], in experiment [2] and in experiment [3] was “inactive” throughout.

Take `CCN(CC)CCSC(=O)C(c1ccccc1)c1ccccc1`: the Potency in experiment [1] was 2.51 µM (active) and 4.47 µM (active). The Potency entry in experiment [2] and in experiment [3] was “inactive” in each case.

Turning to `Nc1ccc(S(=O)(=O)NC(=O)c2ccccc2)cc1`, the Potency entry in experiment [1], in experiment [2] and in experiment [3] was “inactive” in each case.

For `Oc1cn2c(n1)Nc1ccc(Cl)c(Cl)c1C2`, the Potency result in experiment [1], in experiment [2] and in experiment [3] was “inactive” in each case.

For `CC(=O)Oc1ccc(C2(c3ccc(OC(C)=O)cc3)C(=O)Nc3ccccc32)cc1`, the Potency result in experiment [1], in experiment [2] and in experiment [3] was “inactive” each time.

For the molecule `CC(=O)NC(Cc1ccccc1)C(=O)O` (stereo unspecified), the Potency entry in experiment [1], in experiment [2] and in experiment [3] was “inactive” in each case.

Take `OCC(O)CN1CCN(c2ccccc2)CC1` (stereo unspecified): the Potency entry in experiment [1], in experiment [2] and in experiment [3] was “inactive” throughout.
